Experimental data as given in PubChem BioAssay (NCATS).
Records with an inconclusive call do not appear. Entries that show only a call come without a potency. The source made the active and inactive calls. Calls follow the shape of the dose curve; as a rule, active = well fitted inhibition curve with a large enough effect; inconclusive = small, poorly fitted or top-dose-only effect; inactive = flat fitted curve, though single readings scatter.

Key:
Test in all cases: qHTS profiling for inhibitors of Plasmodium falciparum proliferation (AID 504749); also: nearly all actives have a fitted effect of over 60% in size
Conditions in all cases: P. falciparum in erythrocytes, SYBR Green DNA, 72 h; series mostly up to 28.7 µM
CP194 = tested on: CP194
Outline: (§1)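 P. falciparum-infected erythrocytes (0.3% parasitemia, 2.5% hematocrit) incubated with compound 72 h at 37 C, 5% CO2. Parasite DNA detected by SYBR Green after lysis, overnight at room temperature; normalised to 0.29 uM artemisinin and DMSO.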

CP201 = tested on: CP201
Outline: as §1

CP203 = tested on: CP203
Outline: as §1

CP211 = tested on: CP211
Outline: as §1

CP215 = tested on: CP215
Outline: as §1

CP217 = tested on: CP217
Outline: as §1

CP237 = tested on: CP237
Outline: as §1

CP238 = tested on: CP238
Outline: as §1

CP247 = tested on: CP247
Outline: as §1

CP250 = tested on: CP250
Outline: as §1

CP252 = tested on: CP252
Outline: as §1

CP256 = tested on: CP256
Outline: as §1

CP260 = tested on: CP260
Outline: as §1

CP262 = tested on: CP262
Outline: as §1

CP265 = tested on: CP265
Outline: as §1

CP266 = tested on: CP266
Outline: as §1

CP268 = tested on: CP268
Outline: as §1

CP269 = tested on: CP269
Outline: as §1

CP286 = tested on: CP286
Outline: as §1

CP291 = tested on: CP291
Outline: as §1
Potency is read from the fitted curve at half-maximal effect.

| SMILES | Potency (CP194) | Potency (CP201) | Potency (CP203) | Potency (CP211) | Potency (CP215) | Potency (CP217) | Potency (CP237) | Potency (CP238) | Potency (CP247) | Potency (CP250) | Potency (CP252) | Potency (CP256) | Potency (CP260) | Potency (CP262) | Potency (CP265) | Potency (CP266) | Potency (CP268) | Potency (CP269) | Potency (CP286) | Potency (CP291) |
| --- | --- | --- | --- | --- | --- | --- | --- | --- | --- | --- | --- | --- | --- | --- | --- | --- | --- | --- | --- | --- |
| O=S(=O)(O)CCCS(=O)(=O)O | inactive | inactive | inactive | inactive | inactive | inactive | inactive | inactive | inactive | inactive | inactive | inactive | inactive | inactive | inactive | inactive | inactive | inactive | inactive | inactive |
| CCCCCCCCCCCCCC(=O)OCC(COP(=O)([O-])OCC[N+](C)(C)C)OC(=O)CCCCCCCCCCCCC (stereo not given) | inactive | inactive | inactive | inactive | inactive | inactive | inactive | inactive | inactive | inactive | inactive | inactive | inactive | inactive | inactive | inactive | inactive | inactive | inactive | inactive |
| C[C@H](CCC(=O)O)[C@H]1CC[C@H]2[C@@H]3CC[C@@H]4C[C@H](O)CC[C@]4(C)[C@H]3C[C@H](O)[C@]12C | inactive | inactive | inactive | inactive | inactive | inactive | inactive | inactive | inactive | inactive | inactive | inactive | inactive | inactive | inactive | inactive | inactive | inactive | inactive | inactive |
| CCCc1ccc(C(=O)O)cc1 | inactive | inactive | inactive | inactive | inactive | inactive | inactive | inactive | inactive | inactive | inactive | inactive | inactive | inactive | inactive | inactive | inactive | inactive | inactive | inactive |
| COC(=O)CCC[N+](C)(C)C | inactive | inactive | inactive | inactive | inactive | inactive | inactive | inactive | inactive | inactive | inactive | inactive | inactive | inactive | inactive | inactive | inactive | inactive | inactive | inactive |
| CN(C)c1ccc(C(=C2C=CC(=[N+](C)C)C=C2)c2c(O)c(S(=O)(=O)[O-])cc3cc(S(=O)(=O)O)ccc23)cc1 | inactive | inactive | inactive | inactive | inactive | inactive | inactive | inactive | inactive | inactive | inactive | inactive | inactive | inactive | inactive | inactive | inactive | inactive | inactive | inactive |
| CN=C1C=CC(=C(c2ccc(N(C)C)cc2)c2ccc(N(C)C)cc2)C=C1 | 0.953 µM (active) | 1.2 µM (active) | 1.2 µM (active) | 0.757 µM (active) | 0.953 µM (active) | 0.316 µM (active) | 0.398 µM (active) | 0.562 µM (active) | 0.708 µM (active) | 0.562 µM (active) | 0.398 µM (active) | 0.355 µM (active) | 0.224 µM (active) | 0.757 µM (active) | 0.794 µM (active) | 1.07 µM (active) | 1.69 µM (active) | 0.849 µM (active) | 0.199 µM (active) | 1.07 µM (active) |
| O=C(O)Cc1cc(I)c(Oc2ccc(O)c(I)c2)c(I)c1 | inactive | inactive | inactive | inactive | inactive | inactive | inactive | inactive | inactive | inactive | inactive | inactive | inactive | inactive | inactive | inactive | inactive | inactive | inactive | inactive |
| C=CCOc1ccc(CC(=O)O)cc1Cl | inactive | inactive | inactive | inactive | inactive | inactive | inactive | inactive | inactive | inactive | inactive | inactive | inactive | inactive | inactive | inactive | inactive | inactive | inactive | inactive |
| CCCCCCCCCCCCCCCCCC[N+](C)(C)CCC[Si](OC)(OC)OC | inactive | inactive | inactive | inactive | inactive | inactive | inactive | inactive | inactive | inactive | inactive | inactive | inactive | inactive | inactive | inactive | inactive | inactive | inactive | inactive |
| O=C1CCC(c2ccccc2)(C2CCN(Cc3ccccc3)CC2)C(=O)N1 (stereo not given) | inactive | inactive | inactive | inactive | inactive | inactive | 11.2 µM (active) | inactive | inactive | inactive | inactive | inactive | inactive | inactive | inactive | inactive | inactive | inactive | inactive | inactive |
| OC[C@H]1O[C@@H]2O[C@H]3[C@H](O)[C@@H](O)[C@@H](O[C@H]4[C@H](O)[C@@H](O)[C@@H](O[C@H]5[C@H](O)[C@@H](O)[C@@H](O[C@H]6[C@H](O)[C@@H](O)[C@@H](O[C@H]7[C@H](O)[C@@H](O)[C@@H](O[C@H]1[C@H](O)[C@H]2O)O[C@@H]7CO)O[C@@H]6CO)O[C@@H]5CO)O[C@@H]4CO)O[C@@H]3CO | inactive | inactive | inactive | inactive | inactive | inactive | inactive | inactive | inactive | inactive | inactive | inactive | inactive | inactive | inactive | inactive | inactive | inactive | inactive | inactive |
| O=C1c2ccccc2C(=O)C1c1ccc(Cl)cc1 | inactive | inactive | inactive | inactive | inactive | inactive | inactive | inactive | inactive | inactive | inactive | inactive | inactive | inactive | inactive | inactive | inactive | inactive | inactive | inactive |
| CC(C)c1ncc([N+](=O)[O-])n1C | inactive | inactive | inactive | inactive | inactive | inactive | inactive | inactive | inactive | inactive | inactive | inactive | inactive | inactive | inactive | inactive | inactive | inactive | inactive | inactive |
| c1ccc(-n2cnnn2)cc1 | inactive | inactive | inactive | inactive | inactive | inactive | inactive | inactive | inactive | inactive | inactive | inactive | inactive | inactive | inactive | inactive | inactive | inactive | inactive | inactive |
| CCOc1ccc(NC(=S)Nc2ccc(OCC)cc2)cc1 | inactive | inactive | inactive | inactive | inactive | inactive | inactive | inactive | inactive | inactive | inactive | inactive | inactive | inactive | inactive | inactive | inactive | inactive | inactive | inactive |
| CC(=O)Nc1c(I)c(C(=O)O)c(I)c(N(C)C(C)=O)c1I | inactive | inactive | inactive | inactive | inactive | inactive | inactive | inactive | inactive | inactive | inactive | inactive | inactive | inactive | inactive | inactive | inactive | inactive | inactive | inactive |
| C[C@]12CC[C@@H]3c4ccc(OC(=O)c5ccccc5)cc4CC[C@H]3[C@@H]1CC[C@@H]2O | inactive | inactive | inactive | inactive | inactive | inactive | 4.47 µM (active) | inactive | inactive | inactive | inactive | inactive | 5.01 µM (active) | inactive | inactive | inactive | inactive | inactive | 12.6 µM (active) | inactive |
| CS(=O)(=O)OCC(O)C(O)COS(C)(=O)=O (stereo not given) | inactive | inactive | inactive | inactive | inactive | inactive | inactive | inactive | inactive | inactive | inactive | inactive | inactive | inactive | inactive | inactive | inactive | inactive | inactive | inactive |
| CC(C)CCCC(C)NC(C)C (stereo not given) | inactive | inactive | inactive | inactive | inactive | inactive | inactive | inactive | inactive | inactive | inactive | inactive | inactive | inactive | inactive | inactive | inactive | inactive | inactive | inactive |
| O=C(O)/C=C/c1ccccc1 | inactive | inactive | inactive | inactive | inactive | inactive | inactive | inactive | inactive | inactive | inactive | inactive | inactive | inactive | inactive | inactive | inactive | inactive | inactive | inactive |
| CC1CC(O)CC(C)(C)C1 (stereo not given) | inactive | inactive | inactive | inactive | inactive | inactive | inactive | inactive | inactive | inactive | inactive | inactive | inactive | inactive | inactive | inactive | inactive | inactive | inactive | inactive |
| CC(CCc1ccc(O)cc1)NCC(O)c1ccc(O)cc1 (stereo not given) | inactive | inactive | inactive | inactive | inactive | inactive | inactive | inactive | inactive | inactive | inactive | inactive | inactive | inactive | inactive | inactive | inactive | inactive | inactive | inactive |
| NC(=O)[C@H]1O[C@@H](O)[C@H](O)[C@@H](O)[C@@H]1O | inactive | inactive | inactive | inactive | inactive | inactive | inactive | inactive | inactive | inactive | inactive | inactive | inactive | inactive | inactive | inactive | inactive | inactive | inactive | inactive |
| O=C1c2ccccc2C(=O)C1c1ccc(F)cc1 | inactive | inactive | inactive | inactive | inactive | inactive | inactive | inactive | inactive | inactive | inactive | inactive | inactive | inactive | inactive | inactive | inactive | inactive | inactive | inactive |
| CC(C)CCC[C@@H](C)[C@H]1CC[C@H]2[C@@H]3CC[C@@H]4C[C@H](O)CC[C@]4(C)[C@H]3CC[C@]12C | inactive | inactive | inactive | inactive | inactive | inactive | inactive | inactive | inactive | inactive | inactive | inactive | inactive | inactive | inactive | inactive | inactive | inactive | inactive | inactive |
| CCOC(=O)[C@@H](N)CS | inactive | inactive | inactive | inactive | inactive | inactive | inactive | inactive | inactive | inactive | inactive | inactive | inactive | inactive | inactive | inactive | inactive | inactive | inactive | inactive |
